# RGS4 inhibitor = human RGS4 inhibition; P49798; Transcreener GDP fluorescence polarization, RGS4-accelerated GTP hydrolysis; Potency, µM (doses to about 114 µM), actives largely listed as inhibitors; 0.039% of 390,000 active; AID 504845; further: nearly all actives have a fitted effect of over 75% in size
#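 MLSMR compounds (23 nl, pin-transferred) preincubated 10 min at room temperature with a 500nM (2x) first reagent, then RGS4 at 900nM (2x) plus Transcreener GDP mix added; fluorescence polarization (620/688 nm) read before and after 90 min at 30 °C.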
# LDHA block = inhibitors of human lactate dehydrogenase A. purified LDHA, NADH/diaphorase-resazurin fluorescence; stronger effect = lower value. AID 1347041. activity change, % (values are at about 110 or 230 µM). 0.15% of 480,000 active; in the data active means activity change below about -30%; inconclusive means mostly about -25% to -30%
#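 Human LDH5 at 2 nM final in Tris HCl pH 7.4 with 0.06 mM NADH and 0.2 mM pyruvate, reacted 5 minutes at room temperature. Remaining NADH coupled via diaphorase/resazurin; resorufin fluorescence read at 0 and 20 minutes, normalized to enzyme-free and DMSO wells.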
# PTHR1 ag = agonists of human PTHR1 parathyroid hormone receptor | Q03431 | HEK293 GP2 PTHR1 cells, GloSensor cAMP luminescence, 1 h | Potency, µM (top dose mostly 115 µM), hits mostly activators | 0.075% of 410,000 active | AID 743266; further: nearly all actives have a fitted effect of over 55% in size
# Target sequence (Q03431 whole entry, looked up): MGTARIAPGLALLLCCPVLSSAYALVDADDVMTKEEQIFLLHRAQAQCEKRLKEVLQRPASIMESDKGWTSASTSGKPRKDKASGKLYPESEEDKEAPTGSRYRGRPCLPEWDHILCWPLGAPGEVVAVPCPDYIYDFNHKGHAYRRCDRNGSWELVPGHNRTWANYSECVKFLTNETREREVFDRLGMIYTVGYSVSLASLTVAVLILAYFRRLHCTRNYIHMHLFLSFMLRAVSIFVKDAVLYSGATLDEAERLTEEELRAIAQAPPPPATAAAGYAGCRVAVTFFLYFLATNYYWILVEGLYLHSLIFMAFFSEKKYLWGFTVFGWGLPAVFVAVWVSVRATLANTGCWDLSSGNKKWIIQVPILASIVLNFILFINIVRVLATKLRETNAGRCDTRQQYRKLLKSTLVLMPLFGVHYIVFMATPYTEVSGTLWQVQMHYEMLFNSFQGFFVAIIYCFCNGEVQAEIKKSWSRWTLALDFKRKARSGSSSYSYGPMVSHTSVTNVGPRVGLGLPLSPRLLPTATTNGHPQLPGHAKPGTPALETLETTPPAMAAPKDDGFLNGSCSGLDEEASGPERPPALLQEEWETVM
#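 HEK-293-derived GP2 cells expressing PTHR1 and a GloSensor cAMP reporter, 3,000/well, plated overnight, given luciferin plus IBMX (each 0.5 mM as added) for 1 h at 37 °C, then compound for 1 h at 37 °C. Luminescence was read after 15 min at room temperature.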
# BRCA1 expr up = activators of BRCA1 expression; MCF7-BRCA1-FFLuc reporter, luminescence, 48 h; response scale: scaled: vehicle 0%, 10 µM genistein 100%; 1.1% of 380,000 active; Potency, µM (highest dose often 46.1 µM), most hits filed as activators; further: nearly all actives have a fitted effect of over 80% in size
#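 Activators of BRCA1 expression were detected as increased firefly luciferase luminescence in engineered MCF7 cells after 48 h compound incubation. Signals were scaled to genistein 10 microM as full activation.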
# p53 reactivation = mutant p53 re-activation in reporter cells. AID 504706. H1299 p53-A138V BP100-luciferase reporter, luminescence, 24 h. Potency, µM (titrated, usually from 92.2 µM), hits mostly activators. 0.063% of 320,000 active; further: nearly all actives have a fitted effect of over 45% in size
#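 p53-null H1299 cells stably carrying temperature-sensitive p53-A138V and a BP100-luciferase reporter were pinned with compounds (4-point, 1:5 series) and held 24 hrs at 37 deg C. Luminescence was read 10 min after detection reagent.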
# Hits are given with their value; . = inactive; ? = inconclusive; / = no result shown; [ ] = remark or other dose. An excerpt weighted towards active compounds, which were near 1.1% of everything screened. Unless noted, the call rests on the fitted dose curve; in most records, active means well fitted curve in the direction sought with a large enough effect; inconclusive means small, poorly fitted or top-dose-only effect, or another doubt; inactive means no such curve, though single readings can be large; an effect the other way counts as inactive or inconclusive.
SMILES,RGS4 inhibitor,LDHA block,PTHR1 ag,BRCA1 expr up,p53 reactivation
Cn1c(SCC(=O)c2ccccc2)nnc1-c1cccs1,.,.,.,10µM,.
COc1ccccc1CN(C)C(=O)Cc1c(C)nc2ccccc2c1C,/,.,/,/,/
O=C(OCC(=O)N1CCN(c2ccccc2)CC1)c1ccccc1[N+](=O)[O-],?,.,.,13µM,?
O=C(COC(=O)c1cccc([N+](=O)[O-])c1)c1ccc(OCc2ccccc2)cc1,.,.,.,5µM,.
O=C(O)c1cccnc1Sc1ccc(Cl)cc1,.,.,50.1µM,.,.
Cc1cc2c(s1)CCc1cc(C(=O)NC3CCCCC3)sc1-2,/,.,/,/,/
Cc1ccc2c(CN3CC(C)CC(C)C3)cc(=O)oc2c1 (configuration not stated),.,.,.,.,.
COC(=O)c1cc(NCc2c(F)cccc2Cl)ccc1N1CCOCC1,.,.,2.5µM,.,.
O=C(Nc1nccs1)c1ccc(CSc2ccccc2)o1,.,.,.,2.8µM,.
COc1ccccc1N1CCN(C2CCN(C(=O)c3cccc(F)c3)CC2)CC1,.,-31.9,.,.,.
Cc1cc(Cl)ccc1OC(C)C(=O)NN (configuration not stated),/,.,/,/,/
CCCCN(C)C(=O)c1cc2cc3cc(OC)ccc3nc2o1,.,.,.,6.3µM,.
N/C(=N\OC(=O)c1ccccc1)c1cccnc1,.,.,.,11.2µM,.
CC(/C=N/NC(=O)Cc1cccs1)=C\c1ccccc1,.,.,.,?,?
COC(=O)c1cc(NCc2cccc3ccccc23)ccc1N1CCOCC1,/,.,/,/,/
COc1ccc(/C(N)=N/OC(=O)c2cccs2)cc1OC,.,.,.,8.9µM,.
O=C(Nc1ccc(N2CCCCCC2)cc1)c1ccccc1Cl,.,.,.,?,.
COCc1cc(C)nc(SCC(=O)Nc2ccc(C)c(C)c2)c1C#N,.[11.4 µM],.,.,4µM,?
Cc1ccccc1Cn1nnc(C(=O)Nc2ccc3c(c2)OCCO3)c1N,.,.,.,3.5µM,?
c1ccc(-c2nnc(-c3ccccn3)nc2NC2CCCCC2)cc1,.,.,.,.,35.5µM
Cc1nc(SCC(=O)Nc2ccc3c(c2)OCO3)c(C#N)c2c1CCCC2,.,.,.,7.1µM,.
COc1ccc(Br)cc1/C=C(\C#N)C(=O)NC(C)c1ccccc1 (configuration not stated),/,.,/,/,/
S=C(NCCc1ccccc1)Nc1ccc(Cl)cc1NC(=S)NCCc1ccccc1,/,.,/,/,/
COc1ccccc1NC(=O)c1cc(-c2ccco2)nc2ccccc12,/,.,/,/,/
CCOc1ccccc1CN1CCC(O)CC1,.,.,.,.,.
SMILES,RGS4 inhibitor,LDHA block,PTHR1 ag,BRCA1 expr up,p53 reactivation
COc1cc(NC(=O)c2cc(=O)c3ccccc3o2)cc(OC)c1OC,/,.,/,/,/
CCN(CC)C(=O)CCCSc1nnc(Nc2ccccc2F)s1,.,.,.,4.5µM,.
COc1cc(NC(=O)CC(C)C)ccc1NC(=O)c1ccco1,.,.,.,7.9µM,/
Cc1ccc(NC(=O)N2CCCCCC2)cc1,.,.,.,7.9µM,.
N#CCCN1CCCC1CCc1ccccc1 (configuration not stated),/,.,/,/,/
CN(C)/C=C1\Oc2ccc3ccccc3c2C1=O,.,.,.,7.1µM,?
Oc1ccc(/C=N/Nc2ccc(C(F)(F)F)cn2)c(O)c1,/,/,/,/,11µM
Clc1ccc(-c2csc(N3CCCCCC3)n2)cc1,.,.,.,.,?
COC(=O)C1C(=O)c2c([nH]c(C(=O)OC3CCCC3C)c2C)CC1C (configuration not stated),.,.,.,?,?
Cc1cc(OCc2n[nH]c(=S)n2C)cc(C)c1Cl,/,.,/,/,/
Cc1cc(C)c(S(=O)(=O)c2ccccc2)c(OC(=O)c2c(F)cccc2F)n1,?,-50,.,.,.
Cn1c(CO)cnc1SCC(=O)c1ccc(F)cc1,.,.,.,10µM,.
CCc1ccc(NC(=O)c2nc3ccccc3nc2N2CCCC2)cc1,/,-31,/,/,/
Clc1ccc(-c2csc(N3CCOCC3)n2)cc1,.,.,.,7.1µM,.
CCc1ccc(NC(=O)c2ccc3ncsc3c2)cc1,/,/,/,/,.
O=C(NCCc1cccs1)C1CC=CCC1 (configuration not stated),/,.,/,/,/
CCCNC(=O)c1cc(Cl)c(NC(=O)C2=CSCCO2)cc1OC,.,.,.,7.9µM,.
Cc1ccc(SCC(=O)Nc2ccc(-c3nc4ccccc4[nH]3)cc2)cc1,.,.,.,3.5µM,.
O=C(Oc1ccc(-c2cnc3ccccc3n2)cc1)c1ccc(Cl)c([N+](=O)[O-])c1,.,.,.,?,?
COc1ccc(NC(=O)c2ccc(COc3ccccc3)o2)cc1,.,.,.,.,.
Cc1cccc(NC(=S)N(CCC(C)C)C(C)c2cccs2)c1 (configuration not stated),/,.,/,/,/
CC(C)c1ccc(NC(=S)Nc2ccc3cn[nH]c3c2)cc1,.,.,.,?,.
C=CCNC(=O)c1ccc(-c2nc(-c3ccc(Cl)cc3Cl)cs2)cc1,.,.,.,11µM,.
O=C(Nc1cc(F)ccc1F)c1cc(-c2ccco2)nc2ccccc12,/,.,/,/,/
COc1ccc(OC(=O)c2c(C)nn(-c3ccccc3)c2C)cc1,.,.,.,?,.
SMILES,RGS4 inhibitor,LDHA block,PTHR1 ag,BRCA1 expr up,p53 reactivation
Nn1c(SCc2c(F)cccc2F)nnc1-c1ccccn1,.,.,.,5.6µM,.
CCc1ccc(C(=O)COC(=O)CCc2ccccc2)cc1,/,.,/,/,/
CCC(=O)c1ccc(-c2ccccc2)cc1,.,.,.,13µM,?
Cc1ccc(C(=O)NNC(=O)c2ccc(S(=O)(=O)N3CCCCC3)cc2)cc1,.,-32,.,.,.
COC(=O)c1ccc(COC(=O)COc2ccc(C#N)cc2)o1,/,.,/,/,/
O=[N+]([O-])c1cccc(-c2nnc(-c3ccccc3)o2)c1,.,.,.,.,.
Brc1ccc(COc2ncnc3ccccc23)cc1,.,.,.,.,.
CCCc1cc2c(=O)c(-c3ccccn3)c(C)oc2cc1O,.,.,.,.,.
CCn1c(C)c(C(C)=O)c2cc(OCC(O)CN3CCOCC3)ccc21 (configuration not stated),/,.,/,/,/
Cn1cccc1-c1cc(C(=O)N/N=C/c2ccc(F)cc2)[nH]n1,.,.,.,.,.
COC(=O)c1ccccc1OCCCCN1CC(C)OC(C)C1 (configuration not stated),.,-31,.,.,.
COc1ccc(NC(=O)CN(C)CC(=O)Nc2ccccc2SC)cc1,.,-35,.,.,/
CCC(=O)Nc1ccc(NC(=O)c2ccco2)cc1,.,.,.,2.5µM,.

# Bioassay records from PubChem BioAssay.
